Compound activity from PubChem BioAssay.
PINK1 expr mod: A Quantitative High throughput Screen to Identify Chemical Modulators of PINK1 Expression | PINK1 immunofluorescence, high-content cytometry, 24 h | hit rate 0.2% among 410,000 | Potency, µM (top dose mostly 76.6 µM), without a hit: at the top dose activation (PINK1 increase), usual class: activators | AID 624263, 2012; active = well fitted activation curve with a large enough effect; inconclusive = small, poorly fitted or top-dose-only effect; cell line not stated here; also: % of control where 0% means no effect; nearly all actives have a fitted effect of over 65% in size
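Stable cell line treated 24 h with compounds at 5 concentrations (CCCP controls), then fixed and immunostained for PINK1 plus nuclear and cell stains; PINK1 immunofluorescence quantified by laser-scanning microplate cytometry.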
SW480 rereplic: A quantitative high throughput screen for small molecules that induce DNA re-replication in SW480 colon adenocarcinoma cells; hit rate 1.8% among 340,000; Potency, µM (doses to about 46.1 µM), inactives show top-dose re-replication activation, usual class: activators; SW480 DNA re-replication, Hoechst DNA content imaging, 48 h; also: % of control where 0% means no effect; nearly all actives have a fitted effect of over 55% in size
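Compounds, transferred as 23 nL by pin tool, were incubated with cells for 48 hr; DNA content per nucleus was then quantified by Hoechst staining and fluorescence plate imaging.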
KB-3-1 tox: qHTS assay for MDR1-selective chemotherapeutics: Primary screen using the parental adenocarcinoma cell KB-3-1 | KB-3-1 viability, CellTiter-Glo ATP luminescence, 72 h | AID 1347075, 2019 | hit rate 1.4% among 400,000 | Potency, µM (doses to about 46.1 µM), usual class: cytotoxic; also: % is scaled to controls: 0 for no effect and ±100 for the full control effect; nearly all actives have a fitted effect of over 60% in size
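Cells are dispensed, compounds pinned in, plates held at 37 °C for 72 h, then CellTiter-Glo is added and luminescence read after 10 minutes. Cell line: parental KB-3-1 in phenol-red-free DMEM, 10% FBS.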
KB-V1 MDR tox: qHTS assay for MDR1-selective chemotherapeutics: Primary screen using the drug-selected MDR subline cells KB-V1. AID 1347076, 2019. hit rate 3.4% among 400,000. Potency, µM (doses to about 46.1 µM), usual class: cytotoxic. KB-V1 MDR cells viability, CellTiter-Glo, 72 h; also: % is scaled to controls: 0 for no effect and ±100 for the full control effect; nearly all actives have a fitted effect of over 60% in size
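Readout: CellTiter-Glo luminescence, 10 min after addition. Cells: KB-V1 MDR subline, 72 h at 37 degrees C with compound. Analysis: corrected, normalized data fitted to concentration-effect curves.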
MCF10A rerep: A quantitative high throughput screen for small molecules that induce DNA re-replication in MCF 10a normal breast cells; MCF 10A DNA re-replication, Hoechst nuclear intensity, 48 h; Potency, µM (series often up to 46.1 µM), for inactives: top-dose activity, positive = re-replication, usual class: activators; hit rate 2.9% among 350,000; also: % of control where 0% means no effect; nearly all actives have a fitted effect of over 50% in size
Starred values were filed as active, the others as inactive; i = inactive; ? = inconclusive; . = not tested or not shown; ! = not active in a repeat; [ ] = remark or other dose. Rows were chosen to be rich in hits. Some 6.7% of all compounds tested hit in one or more screens of this group. Unless noted, calls follow the shape of the dose curve; as a rule, active = well fitted curve in the direction sought with a large enough effect; inconclusive = small, poorly fitted or top-dose-only effect, or another doubt; inactive = no such curve, though single readings can be large; an effect the other way counts as inactive or inconclusive. Potency is read from the fitted curve at half-maximal effect.

SMILES | PINK1 expr mod | SW480 rereplic | KB-3-1 tox | KB-V1 MDR tox | MCF10A rerep
Cc1cccc(Nc2cc(C)nc3ccccc23)c1 | 0.8% | -24.8% | i | i | 10.9%
Cc1ccc(C(=O)c2ccccc2C(=O)OCC(=O)Nc2ccc(SC(F)F)cc2)cc1 | 3.0% | 21.6% | i | 11.6µM* | ?
CC1CCC(C(C)C)C(OC(=O)Cn2c(-c3ccc(Cl)cc3)[n+](C)c3ccccc32)C1 (stereo not drawn) | -2.4% | ? | ? | i | ?
CCOC(=O)C1CCN(S(=O)(=O)c2cc(C(=O)N3CCCCC3)ccc2OC)CC1 | 1.0% | -2.5% | i | ? | 7.4%
COc1cc(=O)n2c(c1C(=O)NCc1ccco1)CCN(Cc1ccc3nsnc3c1)CC2 | 1.9% | . | . | . | .
COc1ccc(-c2noc(CSc3nnc(-c4ccncc4)n3-c3ccc(OC)cc3)n2)cc1 | 1.4% | . | ? | i | .
O=C(CCCSc1nc(-c2ccco2)cc(C(F)(F)F)n1)Nc1ccc2c(c1)OCO2 | -2.9% | 2.3% | i | i | -1.6%
Cc1cc(C)c2c(n1)nn1c(N3CCN(c4ccccc4C)CC3)cc(C)nc21 | 4.4% | -2.5% | i | ? | 5.9%
Oc1ccc(/C=C/c2ccnc3ccccc23)cc1 | -2.5% | 18.5% | ? | i | 20.6µM*
CCCN(Cc1cc2cc(C)ccc2[nH]c1=O)C(=O)c1cccc([N+](=O)[O-])c1 | -0.5% | 2.31µM* | i | ? | 21.8%
COc1ccc(-c2csc(NC(=O)c3ccccc3F)n2)cc1 | 0.8% | -7.0% | i | i | 12.7%
Fc1cccc(F)c1-n1c(CN2CCCCC2)csc1=S | 7.3% | 14.6µM* | 23.1µM* | ? | ?
CNC(=O)c1c(NC(=O)c2ccc(S(=O)(=O)N3CCCC(C)C3)cc2)sc2c1CCC2 (stereo not drawn) | -1.8% | . | i | ? | .
CCn1c(-c2cc(OC)c(OC)c(OC)c2)n[nH]c1=S | -0.2% | 4.1% | i | 10.3µM* | -7.5%
O=C(N/N=C/c1ccc([N+](=O)[O-])o1)C(O)c1ccccc1 (stereo not drawn) | 44.7µM* | ? | ? | i | 11.6µM*
COc1cc(NC(=O)c2cc(Cl)ccc2Cl)ccc1-c1cc2ccccc2oc1=O | 20.5%[38.3 µM] | 3.5% | i | ? | ?
CCn1c(SCc2nc3ccccc3[nH]2)nnc1-c1ccc(OC)cc1 | 3.5%[38.3 µM] | -15.7% | i | 10.3µM* | 2.8%
CC(C)Cn1c(N)c(C(=O)NCCN2CCOCC2)c2nc3ccccc3nc21 | 0.2%[38.3 µM] | -0.2% | i | 23.1µM* | -4.9%
Cc1nc2c3cc(F)ccc3n(Cc3ccccc3F)c2s1 | 6.4% | ? | ? | ? | 104.7%
COc1ccc(S(=O)(=O)N(CCc2ccccc2)CC(=O)NCc2ccccc2)cc1 | -0.3% | . | i | i | .
Cc1cc(=O)oc(C)c1C(=O)OC(C(=O)c1ccccc1)c1ccccc1 (stereo not drawn) | 1.7% | 3.7% | i | 23.1µM* | ?
COc1ccc(-c2cc(-c3nnc(COC(=O)CC4CCCC4)o3)c3ccccc3n2)cc1OC | 2.2% | ? | i | i | 14.6µM*
CC(=O)Nc1ccc(C(=O)NNS(=O)(=O)c2ccc(C)cc2)cc1 | 2.3% | 4.11µM* | i | i | 0.2%
O=C(Nc1cc(S(=O)(=O)N2CCCCC2)ccc1Cl)c1ccccc1NS(=O)(=O)c1ccc(F)cc1 | ? | ? | 4.61µM* | ? | ?
O=C(NC(NC(=S)N1CCOCC1)C(Cl)(Cl)Cl)c1ccc(Cl)cc1 (stereo not drawn) | 6.0% | 5.0% | i | 13µM* | -0.3%
Oc1c(CN2CCN(c3ccccc3)CC2)cc(Br)c2cccnc12 | 2.8% | 18.4µM* | ? | i | -1.8%
Cc1cc(C)c(Nc2nc3ccccc3n3c(C)nnc23)c(C)c1 | 8.8% | . | i | i | .
O=C(O)c1ccc2nc(-c3cc4cccc(O)c4oc3=O)[nH]c2c1 | 0.8% | . | . | . | .
